Pf Dd2 inh: blocks in vitro growth of P. falciparum Dd2 | P. falciparum Dd2 growth, SYBR Green, 72 h | Potency, µM (highest dose often 28.9 µM), without a hit: at the highest dose activity, negative = inhibition, hits mostly inhibitors | 4.3% of 120,000 active | AID 1347417; active = well fitted inhibition curve with a large enough effect;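 also: plate controls were DMSO vehicle for no effect and reference drug for full effect; nearly all actives have a fitted effect of over 65% in size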
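Readout: SYBR Green fluorescence, 485 nm excitation, 535 nm emission, after ~16 h lysis at 37C. Before that, Dd2-infected red cells (2.5% hematocrit) grew 72 h with compound, 29 uM top final concentration.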
* hit, by the source's call; [ ] = another dose, or the depositor's remark. The full list was thinned out, with hits kept by preference. Potency is read from the fitted curve at half-maximal effect.

For CCOC(=O)N1CCN(Cc2nc3cc(NC(=O)CC(C)C)ccc3n2C(C)C)CC1 the results were Pf Dd2 inh 11.2µM*.
For Cn1c(C(=O)N2CCC(C(=O)NCCc3ccc(S(N)(=O)=O)cc3)CC2)cc2sccc21 the results were Pf Dd2 inh 0.8%.
`COc1ccccc1NC(=O)Cn1c(=O)n(-c2cccc(Cl)c2)c(=O)c2sc3ccccc3c21` gave Pf Dd2 inh inactive.
`CC(=O)c1ccc(NC(=O)Cn2c(N3CCc4ccccc4C3)nc(C)cc2=O)cc1` gave Pf Dd2 inh -17.0%.
For CC(C)CCN1CCC(N2CCN(S(=O)(=O)c3ccc(F)cc3)CC2)C1=O (stereo not given) the results were Pf Dd2 inh -16.2%.
Screening COC(=O)c1ccccc1NC(=O)c1cc(CN2CCCC2)on1 returned Pf Dd2 inh inactive[5.79 µM].
For CS(=O)(=O)N1CC2(CCCN2Cc2cccc(C(N)=O)c2)Cc2ccccc21 (stereo not given) the results were Pf Dd2 inh 14.1µM*.
For Cc1cc2nn(-c3ccc(F)cc3)nc2cc1NC(=O)c1cc(Cl)ccc1Cl the results were Pf Dd2 inh 28.2%.
For Cc1nc(-c2ccccc2Br)cc([C@H]2CN3CC[C@H]2C[C@@H]3CNC(=O)NC2CCCCC2)n1 the results were Pf Dd2 inh inactive.
`Cc1cc(CN2CCC3(CC2)CC(=O)c2ccc(Cl)cc2O3)no1` gave Pf Dd2 inh inactive.
For CCCOc1cccc(C2c3c(oc4ccc(F)cc4c3=O)C(=O)N2CCCN2CCOCC2)c1 (stereo not given) the results were Pf Dd2 inh 6.31µM*.
CCC(=O)NCCc1nc2cc(NC(=O)c3cccc(Br)c3)ccc2n1C was read as Pf Dd2 inh -19.1%.
`Cc1nc([C@@H]2CN(C(=O)CCc3c(C)noc3C)C[C@H]2C(N)=O)n[nH]1` gave Pf Dd2 inh inactive.
Screening CC(C)(C)C1CCc2c(sc(NC(=O)C3c4ccccc4Oc4ccccc43)c2C(N)=O)C1 (stereo not given) returned Pf Dd2 inh 12.6µM*.
`Cc1ccc(Cn2ccnc2SCC(=O)NCc2ccccc2)cc1` gave Pf Dd2 inh inactive.
`CCOC(=O)CSc1nc2c([nH]c3ccccc32)c(=O)n1-c1ccc(OC)cc1` gave Pf Dd2 inh -2.7%.
`O=C1N(C2CCNCC2)C(c2ccccc2)C12CCCC2` (stereo not given) gave Pf Dd2 inh 5.01µM*.
Screening Cc1ccsc1[C@@H]1CCN(C(=O)CCc2ccc(F)cc2F)C[C@H]1O returned Pf Dd2 inh -9.5%.
Screening Cc1cccc(C(=O)N2CCN(c3cc(C(F)(F)F)ncn3)CC2)c1 returned Pf Dd2 inh 1.6%.
For CCOc1ccc2c(c1)c(=O)c(S(=O)(=O)c1ccc(CC)cc1)cn2CC the results were Pf Dd2 inh -10.8%.
Screening CCCn1cc2c3c(cccc31)CN(C(=O)c1ccc(OC)cc1)CC2 returned Pf Dd2 inh inactive.
Screening Cn1c(CN2C(=O)C3(CCOCC3)CC2c2nnnn2C(C)(C)C)nc2ccccc21 (stereo not given) returned Pf Dd2 inh -1.8%.
For COc1ccc(-n2c(=O)c3c(n2Cc2ccccc2)CN(C(=O)c2cccc(C#N)c2)CC3)cc1 the results were Pf Dd2 inh -9.0%.
`Cc1c(C(C)NC(=O)CN2CCOC2=O)cnn1-c1ccc(F)cc1F` (stereo not given) gave Pf Dd2 inh 4.8%.
For C[S+](=O)([O-])N1C[C@H](C(=O)Nc2ccccc2)C[C@@H]1c1ccc(F)cc1 the results were Pf Dd2 inh inactive.
Screening COCCN1CC(Cc2ncccc2C(=O)N2CCCCC2)CC1=O (stereo not given) returned Pf Dd2 inh 15.1%.
COc1ccccc1NC(=O)C(=O)c1cc(C)n(-c2cc(C)cc(C)c2)c1C was read as Pf Dd2 inh 23.8%.
COc1ccc(NC(=O)Cc2c[nH]c3ncc(-c4ccccc4)cc23)cc1 was read as Pf Dd2 inh -20.5%[44.1 µM].
Screening CCN(CC)[C@H]1[C@@H]2OC[C@@H](O2)[C@@H](NCc2ccccc2OC)[C@@H]1O returned Pf Dd2 inh inactive.
`COc1ccc(-c2noc([C@@H]3C[C@H](NCc4ccccn4)CN3C)n2)cc1` gave Pf Dd2 inh 10µM*.
`CC(=O)c1ccc(NC(=O)O[C@@H]2CO[C@H]3[C@@H]2OC[C@@H]3NC(=O)c2ccccc2)cc1` gave Pf Dd2 inh -10.8%[44.1 µM].
`Cc1c(C)n(Cc2ccc(F)cc2)c2ccc(C(=O)N3CCN(c4ccc(Cl)cc4)CC3)cc12` gave Pf Dd2 inh -18.6%.
`COCCOCC(=O)N1CC[C@H]2C(=O)NCCCCCCN(Cc3ccncc3)[C@@H]2C1` gave Pf Dd2 inh 10.4%.
For CCC(CC)c1cc([C@H]2CN3CC[C@H]2C[C@@H]3CNC(=O)COc2ccccc2)nc(-c2ccncc2)n1 the results were Pf Dd2 inh 0.447µM*.
`CC(=O)N1CCCCC12Cc1ccccc1NC2=O` (stereo not given) gave Pf Dd2 inh -11.1%[44.1 µM].
CC(C)(CN1CCC(Cc2ccc(C(=O)O)cc2)C1)N1CCOCC1 (stereo not given) was read as Pf Dd2 inh -8.7%.
COc1cccc(-c2cc(C(=O)O)cc(S(=O)(=O)NC(C)C)c2)c1 was read as Pf Dd2 inh -2.6%.
`CCCN(CCC)CC(O)Cn1cc(/C=C/C(=O)c2ccc(OC)cc2)c2ccccc21` (stereo not given) gave Pf Dd2 inh 3.16µM*.
CCOCC(=O)N1CCC2(CC1)NCCc1c2[nH]c2ccccc12 was read as Pf Dd2 inh inactive.
For NC(=O)c1cccc(CN2CCCC23Cc2ccccc2NC3=O)c1 (stereo not given) the results were Pf Dd2 inh -5.6%.
Screening O=C(Cc1c[nH]c2ccccc12)NCc1cccnc1N1CCOCC1 returned Pf Dd2 inh -0.9%.
Screening CC(=O)N1Cc2ccccc2CC2(CCCN2Cc2ccccc2)C1 (stereo not given) returned Pf Dd2 inh -7.7%.
`O=C(Cc1ccncc1)N1CCC(N2C(=O)C3(CCCCC3)C2c2ccccc2)CC1` (stereo not given) gave Pf Dd2 inh inactive.
For CCc1ccc(S(=O)(=O)c2cn(C)c3cc(N4CCCC4)c(F)cc3c2=O)cc1 the results were Pf Dd2 inh -10.3%.
CC(=O)NCCCC(=O)N1CCN(c2cccc(C=O)c2)C(=O)C1 was read as Pf Dd2 inh 6.5%.
Screening OC1(c2csc(CN3CCN(c4ccccn4)CC3)n2)CCN(CC2CCCCC2)CC1 returned Pf Dd2 inh -8.5%.
Screening CCc1ccc(CNC(=O)c2cc(-c3ccc(Br)s3)nc3ccccc23)cc1 returned Pf Dd2 inh inactive.
COCCN1C(=O)CS(=O)(=O)C12CCN(C(=O)c1cc(OC)cc(OC)c1)CC2 was read as Pf Dd2 inh inactive.
Screening CC(=O)N1CC2(CCCN(Cc3cccc(C(N)=O)c3)C2)Cc2ccccc21 (stereo not given) returned Pf Dd2 inh -3.7%.
Cc1ccc(S(=O)(=O)N2C3CCCC2CC(=O)C3)cc1 was read as Pf Dd2 inh 19.5%[44.1 µM].
`COc1ccc(-c2cc(C[C@@H]3CC[C@H](O)[C@@H](CNC(=O)Nc4ccccc4)O3)no2)cc1` gave Pf Dd2 inh inactive.
Cc1cc(C)n(CCCNC(=O)c2cc(COc3ccc4sc(C)nc4c3)on2)n1 was read as Pf Dd2 inh -10.7%.
